Source: PubChem BioAssay
Anthrax LT inh – blocks cellular internalization of anthrax lethal toxin. Cells, anthrax lethal toxin internalization, FRET ratio (460/530). Potency, µM (top dose mostly 40 µM), without a hit: at the top dose activity change, negative = inhibition, usual class: inhibitors. 70,000 tested, 0.67% active; also: % is scaled to controls: 0 for no effect and ±100 for the full control effect; nearly all actives have a fitted effect of over 50% in size
AmpC det inh – inhibitors of E. coli AmpC beta-lactamase with detergent | P00811 | purified AmpC, nitrocefin hydrolysis with detergent | Potency, µM (highest dose often 28.7 µM), inactives show top-dose activity change, negative = inhibition | 71,000 tested, 0.09% active; active = well fitted curve in the direction sought with a large enough effect; inconclusive = small, poorly fitted or top-dose-only effect; also: % is scaled to controls: 0 for no effect and ±100 for the full control effect
Target sequence (P00811 whole entry, looked up): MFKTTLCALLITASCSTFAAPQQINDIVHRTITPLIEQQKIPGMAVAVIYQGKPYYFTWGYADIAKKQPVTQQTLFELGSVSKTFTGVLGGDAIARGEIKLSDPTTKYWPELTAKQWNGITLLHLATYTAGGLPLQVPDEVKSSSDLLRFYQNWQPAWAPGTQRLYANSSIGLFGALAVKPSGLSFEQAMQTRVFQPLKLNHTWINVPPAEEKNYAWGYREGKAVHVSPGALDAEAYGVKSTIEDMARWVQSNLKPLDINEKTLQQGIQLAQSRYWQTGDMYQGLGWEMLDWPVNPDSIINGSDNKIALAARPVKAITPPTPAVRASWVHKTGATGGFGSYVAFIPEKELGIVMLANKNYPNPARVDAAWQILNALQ
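E. coli AmpC (5.3 nM) in 20 mM phosphate pH 7.0 with 0.01% Triton X-100, preincubated 15 min RT with compound; nitrocefin (2 uL of 800 uM stock) hydrolysis followed by 480 nm absorbance every 20 s over 4 min.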
AmpC nodet inh – AmpC beta-lactamase inhibition, detergent-free assay; 71,000 tested, 1.8% active; Potency, µM (top dose mostly 28.7 µM), for inactives: top-dose activity change, negative = inhibition; AmpC nitrocefin hydrolysis, absorbance 480 nm, no detergent; AID 585; also: % of control where 0% means no effect
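AmpC in 20 mM phosphate buffer pH 7.0 was preincubated 15 min at room temperature with compounds. Nitrocefin (800 uM stock) was then added and hydrolysis followed at 480 nm every 20 s for 4 min.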
Prx2 Sm inh – inhibitors of Schistosoma mansoni peroxiredoxin 2. S. mansoni Prx2 activity coupled to TGR/GSH (TGR is thioredoxin glutathione reductase), NADPH fluorescence loss, qHTS. Potency, µM. 65,000 tested, 0.07% active. AID 448
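Prx2 activity was followed as the loss of NADPH fluorescence (ex 365/em 450 nm), read every 30 sec for 8 min after H2O2 start. The enzyme mix (50 nM Prx2, 25 nM TGR, GSH, NADPH; pH 7.4 phosphate buffer) was incubated with compound for 15 min at room temperature first.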
* = called active by the depositor; ? = inconclusive; · = no result given; ! = not active in a repeat; [ ] = remark or other dose. Most compounds without a hit are left out; they make up all but 2.4% or so of the library. Unless noted, calls follow the shape of the full dose curve. Potency is read from the fitted curve at half-maximal effect.

SMILES	Anthrax LT inh	AmpC det inh	AmpC nodet inh	Prx2 Sm inh
CCOC(=O)O[C@]1(C(=O)COC(=O)CC)CC[C@@H]2[C@@H]3CCC4=CC(=O)C=C[C@@]4(C)[C@H]3[C@H](O)C[C@]21C	-2%[3.58 µM]	0%[12.8 µM]	88%[12.8 µM]	>57
COc1ccc(OCc2nnc3n2N=C(c2ccc(OC)cc2)CS3)cc1	-1%	14%	4µM*[single pt active]	>57
Cc1cc(C)cc(N(CC(=O)N2CCN(c3ccccc3)CC2)S(=O)(=O)c2c(C)noc2C)c1	?	15%	108%	>57
N#C/C(=C\c1ccc(O)c(O)c1)C(=O)NCCCc1ccccc1	?	-2%	0.2µM*!	>57
CC(C)c1ccc(Cn2ccc3c4c(N)nc(NC5CC5)nc4ccc32)cc1	25µM*	-4%	12%	>57
Cc1noc(C)c1S(=O)(=O)N(CC(=O)N1CCn2c1nc1ccccc12)c1ccc(C(C)C)cc1	?	10%	4µM*[single pt active]	>57
O=C(NCCN1CCN(c2ccccc2F)CC1)C1CCCN(S(=O)(=O)c2cnc[nH]2)C1 (stereo not drawn)	-7%	10%	4µM*[single pt active]	>57
CCOC(=O)C1=C(C)Nc2nnnn2C1c1ccc(OC)c(Br)c1 (stereo not drawn)	-3%	6%	4µM*[single pt active]	>57
CCOC(=O)CCc1c(C)c2ccc(OCc3nn[nH]n3)cc2oc1=O	?	0%	1%	>57
O=C(N[C@@H](Cc1ccccc1)C(=O)CCl)OCc1ccccc1	16µM*	-5%	-2%	>57
Oc1ccc(Br)cc1/C=N/n1cnc2ccccc21	-31%	0%	16µM*[single pt active]	>57
CCOc1ccc(NC(=O)CN2C(=O)COc3ccc(Cl)cc32)cc1	?	14%	4µM*[single pt active]	>57
COc1ccc(NC(=O)CC2Oc3ccc(C)cc3NC2=O)cc1 (stereo not drawn)	0%	11%	4µM*[single pt active]	>57
Cn1cccc1C(=O)N1CCC[C@@]2(CCN(Cc3cc(C(F)(F)F)cc(C(F)(F)F)c3)C2)C1	4%	-4%	140%	>57
CC(C)C(C)(C)C(C)(C)C(C)(C)S	-2%	11%	-16%	·
CC(C)C[C@@H](CC(=O)N[C@@H](CCC(=O)O)CC(=O)O)NC(=O)[C@@H]1CCCC[C@H]1NC(=O)C[C@@H](NC(=O)C[C@H](CO)NC(=O)[C@@H]1CNCC[C@H]1N)C(C)C	?	3%	17%	>57
O=C(NCc1ccc2c(c1)OCO2)c1cccc2c1C(=O)N(C1CCCCC1)C2	2%	14%	2.5µM*[single pt active]	>57
Cc1ccc2oc(-c3cccc(NC(=O)C4CCCO4)c3)nc2c1 (stereo not drawn)	0%	-2%	113%	>57
Nc1ccc(-c2ccc(N)c(O)c2)cc1O	?	12%	0.79µM*	·
COc1cc(S(=O)(=O)NCc2ccc3c(c2)OCO3)ccc1Cl	?	7%	-14%	>57
COc1ccc(N2CCN(CCCNC(=O)C3CCCN(S(=O)(=O)c4cnc[nH]4)C3)CC2)cc1 (stereo not drawn)	?	12%	4µM*[single pt active]	>57
Cc1nnc(SCCc2ccccc2)[nH]c1=O	2%	11%	-19%	>57
CCOC(=O)C1CCN(c2c(N3CCN(c4ccccc4OC)CC3)c(=O)c2=O)CC1	-6%	7%	11%	>57
O=S(=O)(c1ccccc1)N1CCC2(CCCN(C(c3ccccc3)c3ccccc3)C2)CC1	?	-1%	3%	>57
Cc1cc(N2CCN(C)CC2)nc2ccc(NC(=O)c3ccc(Br)o3)cc12	13µM*	-4%	89%	>57
SMILES	Anthrax LT inh	AmpC det inh	AmpC nodet inh	Prx2 Sm inh
Cc1ccccc1CS(=O)(=O)c1nnc([C@H](CC(C)C)NC(=O)OC(C)(C)C)o1	?	7.9µM*	10µM*	>57
Cc1cc(Nc2cccc(F)c2)nc(-c2ccccc2O)n1	?	12%	-18%	>57
c1cncc(CSc2nnc(-c3cccnc3)n2Cc2ccco2)c1	-1%	-3%	-8%	>57
COc1cccc(-c2nc(NCc3cccnc3)c3ccccc3n2)c1	-20%	13µM*	?	>57
Cc1ccc2c(c1)NC(=O)C(CC(=O)NC1CCCCC1C)O2 (stereo not drawn)	-5%	13%	4µM*[single pt active]	>57
O=C(/C=C/c1c(C(=O)O)[nH]c2cc(Cl)cc(Cl)c12)Nc1ccccc1	8%	·	·	·
